# According to the antibiotic and cytotoxicity screens of Wong et al. (2023):
# About 3,300 (8.5%) of roughly 39,000 compounds were called active. The list comes from a sample in which actives are over-represented; it also holds similar structures and randomly drawn compounds.
# Test system: HepG2
# Experiment: cytotoxicity call (relative viability < 0.9)
# Conditions: 10 µM
row,Compound,cytotoxicity call
1,C[C@H]1CN([C@@H](C)CO)C(=O)c2cc(NS(=O)(=O)c3cccs3)ccc2O[C@H]1CN(C)S(=O)(=O)c1ccccc1,inactive
2,CCCn1c(=O)c(C)cn2nc(N)nc12,inactive
3,C[C@@H]1CCCCO[C@H](CN(C)C(=O)Nc2ccc(F)cc2)[C@@H](C)CN([C@@H](C)CO)C(=O)c2cc(NS(=O)(=O)c3ccc(F)cc3)ccc2O1,active
4,C[C@@H]1CN([C@H](C)CO)C(=O)c2cc(NS(=O)(=O)c3ccc(Cl)cc3)ccc2O[C@H]1CN(C)Cc1ccc(-c2ccccc2)cc1,inactive
5,NNc1ccc2c(N)[nH]nc2c1,inactive
6,NC(=O)c1cc2ccccc2nc1C(N)=O,inactive
7,CC1(C)CC(=O)c2c(C(F)(F)F)nn(-c3ccc(C(N)=O)c(N[C@H]4CC[C@H](OC(=O)CN)CC4)c3)c2C1,active
8,COc1ccc(C#Cc2ccc3c(c2)[C@H]2[C@H](CCN2C(=O)Nc2ccc(C(F)(F)F)cc2)[C@@H](CO)N3C)cc1,inactive
9,CNC[C@@H]1Oc2ccc(NC(=O)CCN3CCOCC3)cc2CC(=O)N([C@@H](C)CO)C[C@H]1C,inactive
10,C[C@H](CO)N1C[C@H](C)[C@@H](CN(C)Cc2ccc3c(c2)OCO3)OCc2ccccc2-c2c(n(C)c3ccccc23)C1=O,inactive
11,O=C(NCCCn1ccnc1)C(=O)NC[C@H]1OCCN1S(=O)(=O)c1ccc(F)cc1,inactive
12,COc1ccc(NC(=O)Nc2ccc3c(c2)C(=O)N([C@H](C)CO)C[C@H](C)[C@@H](CN(C)Cc2ccccc2)OCCCC[C@@H](C)O3)cc1,inactive
13,COc1cccc2c1C(=O)c1c(O)c3c(c(O)c1C2=O)C[C@](O)(C(C)=O)C[C@H]3O[C@H]1C[C@@H](N)[C@@H](O)[C@@H](C)O1,active
14,COc1ccc([C@H]2C/C=C\C[C@H](c3cccc(Cl)c3)NC(=O)[C@@H](c3ccccc3)CC(=O)N2)c(OC)c1,inactive
15,COc1cccc(NC(=O)N(C)C[C@@H]2OCc3ccccc3-c3c(n(C)c4ccccc34)C(=O)N([C@@H](C)CO)C[C@@H]2C)c1,inactive
16,Cc1ccc(S(=O)(=O)N(C)C[C@@H]2Oc3cc(Br)ccc3S(=O)(=O)N([C@@H](C)CO)C[C@H]2C)cc1,inactive
17,C[C@H](CO)N1C[C@H](C)[C@@H](CN(C)Cc2ccc(-c3ccccc3)cc2)Oc2ccc(NS(=O)(=O)c3ccccc3)cc2CC1=O,inactive
18,COc1ccc(S(=O)(=O)N(C)C[C@@H]2OCCCC[C@H](C)Oc3ccc(NC(=O)Nc4c(C)noc4C)cc3C(=O)N([C@@H](C)CO)C[C@H]2C)cc1,inactive
19,Cc1ccc(S(=O)(=O)N(C)C[C@@H]2OCCCC[C@@H](C)Oc3ccc(NC(=O)c4ccccc4)cc3C(=O)N([C@@H](C)CO)C[C@@H]2C)cc1,inactive
20,Cc1ccc(S(=O)(=O)Nc2ccc3c(c2)C(=O)N([C@@H](C)CO)C[C@H](C)[C@@H](CN(C)Cc2ccc(C(F)(F)F)cc2)OCCCC[C@@H](C)O3)cc1,active
21,C[C@@H]1CCCCO[C@@H](CN(C)S(=O)(=O)c2cn(C)cn2)[C@H](C)CN([C@H](C)CO)C(=O)c2cc(NS(C)(=O)=O)ccc2O1,inactive
22,C[C@@H]1CN([C@@H](C)CO)C(=O)c2cc(C#CC3(O)CCCC3)cnc2O[C@H]1CN(C)S(=O)(=O)c1ccc(F)cc1,inactive

row,Compound,cytotoxicity call
1,CC(C)(C)OC(=O)NCCOCCOCCOc1ccc(N(C(=O)CCl)[C@@H](C(=O)NCCc2ccccc2)c2cccs2)cc1Cl,active
2,COc1ccc(S(=O)(=O)N[C@@H]2C=C[C@H](CC(=O)N3CCN(c4ccccc4)CC3)O[C@H]2CO)cc1,inactive
3,C[C@@H]1CCCCO[C@@H](CN(C)Cc2ccc3c(c2)OCO3)[C@H](C)CN([C@H](C)CO)C(=O)c2cc(NC(=O)Nc3ccccc3)ccc2O1,inactive
4,CCCCc1oc2ccccc2c1C(=O)c1cc(I)c(OCCN(CC)CC)c(I)c1.Cl,active
5,O=S(=O)(c1ccc(-n2cnnn2)cc1)N1CCNCC1,inactive
6,C[C@@H]1CCCCO[C@@H](CN(C)Cc2ccc(C(F)(F)F)cc2)[C@H](C)CN([C@H](C)CO)C(=O)c2cc(NS(=O)(=O)c3cn(C)cn3)ccc2O1,inactive
7,CC(C)(C)c1cc(C(=O)NN)no1,inactive
8,C[C@@H]1CCCCO[C@@H](CN(C)C)[C@@H](C)CN([C@H](C)CO)C(=O)c2cc(NC(=O)Nc3ccc(C(F)(F)F)cc3)ccc2O1,active
9,C[C@@H]1CCCCO[C@H](CN(C)S(=O)(=O)c2ccccc2)[C@@H](C)CN([C@H](C)CO)C(=O)c2cc(NC(=O)c3ccccc3)ccc2O1,inactive
10,C[C@H](CO)N1C[C@H](C)[C@@H](CN(C)C(=O)Nc2ccccc2C(F)(F)F)OCc2ccccc2-c2ccccc2C1=O,inactive
11,C[C@@H]1CN([C@H](C)CO)C(=O)CCCn2cc(nn2)CO[C@@H]1CN(C)C(=O)Nc1ccc2c(c1)OCCO2,inactive
12,CC(C)NC(=O)Nc1ccc2c(c1)CC(=O)N([C@@H](C)CO)C[C@@H](C)[C@H](CN(C)S(=O)(=O)c1ccc(Cl)cc1)O2,inactive
13,C[C@@H]1CN([C@H](C)CO)C(=O)Cc2cc(NC(=O)CCCCCC(=O)Nc3ccccc3N)ccc2O[C@@H]1CN(C)Cc1ccc(C(F)(F)F)cc1,active
14,C[C@H]1CN([C@@H](C)CO)C(=O)c2cc(C#Cc3ccccc3F)cnc2O[C@@H]1CN(C)S(=O)(=O)c1ccccc1F,inactive
15,O=C(C[C@@H]1C=C[C@H](NC(=O)CN2CCOCC2)[C@@H](CO)O1)NCc1cccc(F)c1,inactive
16,CC(C)NC(=O)Nc1ccc2c(c1)CC(=O)N([C@@H](C)CO)C[C@@H](C)[C@@H](CN(C)Cc1ccc(Oc3ccccc3)cc1)O2,inactive
17,N#CN=C1NC(=O)CC(=O)N1,inactive
18,C[C@@H]1CN([C@@H](C)CO)S(=O)(=O)c2ccc(C#CC(C)(C)O)cc2O[C@@H]1CN(C)C(=O)C1CCCCC1,inactive
19,C[C@@H]1CN([C@@H](C)CO)C(=O)c2cccc(NS(=O)(=O)c3cn(C)cn3)c2O[C@@H]1CN(C)S(C)(=O)=O,inactive
20,C[C@@H]1CN([C@H](C)CO)C(=O)c2cc(NC(=O)Nc3cccc4ccccc34)ccc2O[C@@H]1CN(C)Cc1ccc(Oc2ccccc2)cc1,active
21,O=C(Cc1ccncc1)Nc1ccc2c(c1)[C@@H]1C[C@H](CC(=O)N3CCc4ccccc4C3)O[C@H](CO)[C@@H]1O2,inactive
22,COc1ccc(NC(=O)N(C)C[C@@H]2OCCCC[C@H](C)Oc3ccc(NS(=O)(=O)c4ccccc4)cc3C(=O)N([C@@H](C)CO)C[C@@H]2C)cc1,inactive

row,Compound,cytotoxicity call
1,CC(C)(C)[S@@](=O)N1Cc2cc(C(=O)NCc3ccc4c(c3)OCO4)nc(-c3cccc(-c4ccncc4)c3)c2[C@H]1CCO,inactive
2,C[C@@H]1CCCCO[C@H](CN(C)S(=O)(=O)c2ccccc2)[C@H](C)CN([C@@H](C)CO)C(=O)c2cc(NC(=O)Nc3ccccc3)ccc2O1,inactive
3,C[C@@H]1CN([C@@H](C)CO)C(=O)c2cccc(NC(=O)Nc3cccc4ccccc34)c2O[C@H]1CN(C)S(=O)(=O)c1ccc(F)cc1,inactive
4,C[C@@H]1CN([C@H](C)CO)C(=O)c2cc(NC(=O)Nc3ccc(F)cc3)ccc2O[C@@H](C)CCCCO[C@H]1CN(C)Cc1ccc(Cl)c(Cl)c1,active
5,C[C@H]1CN([C@@H](C)CO)C(=O)c2c(c3ccccc3n2C)-c2ccccc2CO[C@H]1CN(C)C(=O)c1cc(Cl)cc(Cl)c1,inactive
6,C[C@@H]1CN([C@@H](C)CO)S(=O)(=O)c2ccc(C#CCN(C)C)cc2O[C@H]1CN(C)C,inactive
7,C[C@@H]1CCCCO[C@H](CN(C)Cc2ccc(C(F)(F)F)cc2)[C@H](C)CN([C@H](C)CO)C(=O)c2cc(NC(=O)Nc3ccccc3)ccc2O1,active
8,O=C1OCCN1N=Cc1ccc([N+](=O)[O-])o1,active
9,OCc1ccccc1O,inactive
10,C[C@@H]1CCCCO[C@H](CN(C)S(=O)(=O)c2ccccc2)[C@@H](C)CN([C@@H](C)CO)C(=O)c2cc(NC(=O)Nc3ccc(F)cc3)ccc2O1,inactive
11,COC(=O)CN(C)c1nnc(N)s1,inactive
12,COc1ccc(S(=O)(=O)Nc2ccc3c(c2)C(=O)N([C@H](C)CO)C[C@@H](C)[C@@H](CN(C)Cc2ccc(C(F)(F)F)cc2)OCCCC[C@@H](C)O3)cc1,active
13,Cc1ccc(S(=O)(=O)N(C)C[C@H]2Oc3ccc(NS(=O)(=O)c4cccs4)cc3C(=O)N([C@@H](C)CO)C[C@H]2C)cc1,inactive
14,C[C@@H]1CCCCO[C@@H](CN(C)Cc2ccc(Cl)c(Cl)c2)[C@H](C)CN([C@@H](C)CO)C(=O)c2cc(NC(=O)c3ccccc3)ccc2O1,active
15,C[C@H](CO)N1C[C@H](C)[C@@H](CN(C)C(=O)Nc2ccc(C(F)(F)F)cc2)Oc2ccc(NC(=O)Nc3ccc(C(F)(F)F)cc3)cc2C1=O,active
16,COc1ccc(NC(=O)N(C)C[C@@H]2Oc3ccc(NC(=O)C4CC4)cc3CC(=O)N([C@H](C)CO)C[C@H]2C)cc1,inactive
17,COc1ccc(CN(C)C[C@H]2OCCCC[C@@H](C)Oc3ccc(NC(=O)NC4CCCCC4)cc3C(=O)N([C@H](C)CO)C[C@H]2C)cc1,active
18,CCC(=O)O[C@H]1[C@H](O[C@@H]2[C@@H](C)[C@H](O[C@H]3C[C@@](C)(OC)[C@@H](O)[C@H](C)O3)[C@@H](C)C(=O)O[C@H](CC)[C@@](C)(O)[C@H](O)[C@@H](C)C(=O)[C@H](C)C[C@@]2(C)O)O[C@H](C)C[C@@H]1N(C)C,inactive
19,C[C@@H]1CCCCO[C@H](CN(C)S(=O)(=O)c2ccc(Cl)cc2)[C@@H](C)CN([C@H](C)CO)C(=O)c2cc(NC(=O)C3CCCCC3)ccc2O1,inactive
20,COc1ccc(S(=O)(=O)N(C)C[C@H]2OCCCC[C@@H](C)Oc3ccc(NC(=O)c4ccccc4)cc3C(=O)N([C@@H](C)CO)C[C@@H]2C)cc1,inactive
21,COc1ccc([C@H]2CC=CC[C@H](C)Oc3ccccc3C(=O)N(C)[C@H](Cc3ccccc3)C(=O)N2)c(OC)c1,inactive
22,CN1C(=O)c2cc(NC(=O)C3CCCC3)ccc2OC[C@H]2O[C@H](CC(=O)NCCc3ccncc3)CC[C@@H]21,inactive
